Compounds without any hit were thinned out: in the full panel of roughly 83,000, 20% have a hit.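 Assay: single dose, 48 h. Readout: percent growth (0 = no net growth; negative = cell death). Active: <10.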 Calls of active or inactive are those of the source.

The test system of this assay is NCI-H23 lung. The assay can be described thus: NCI-60 one-dose screen, 48 h (100 = growth as untreated, 0 = no growth, -100 = all killed). Conditions: 10 µM unless noted. On the procedure:
Growth inhibition of the NCI-H23 human Non-Small Cell Lung tumor cell line is measured as a screen for anti-cancer activity. Cells are grown in 96 well plates and exposed to the test compound for 48 hours. Compounds are tested at a single concentration, which is 10^-5 M for most compounds. The reported endpoint is percent growth (GI% or GIPRCNT), where numbers from 0 - 100% represent growth inhibition, and numbers from -100% - 0 represent cell death. For example, a value of 40 represents 60% growth inhibition. A value of 0 means no net growth occurred over the course of the experiment. A value of -40 indicates 40% of cells at the beginning of the experiment died by the end of the experiment. A value of -100 means all cells are dead at the end of the experiment.
NCI-60 Human Tumor Cell Lines Screen was performed using the standard one-dose NCI protocol, which is described in more detail at https://dtp.cancer.gov/discovery_development/nci-60/default.htm.
Compounds with GIPRCNT values below 10 were considered active. Activity score was based on GIPRCNT using the following formula: […]
Score is 0 for GIPRCNT values of 100 or above, 50 for GIPRCNT values of 0, and 100 for GIPRCNT values of -100.
Consider `OC1CSSC1Cn1cnc2c(Nc3ccc(F)c(Cl)c3)ncnc21` (stereo not given), for which the growth was 60.2% (inactive).

In the case of `Clc1nc(N2CCC[N+]3(CC2)CC[N+]2(CCCNCC2)CC3)nc(N2CCC[N+]3(CC2)CC[N+]2(CCCNCC2)CC3)n1` (stereo not given), the growth was 89.2% (inactive).

As for `C#CCOc1cc(/C=N/Nc2nc(-c3ccc(OC)cc3)cs2)ccc1O`, the growth was 58.8% (inactive).

Turning to `Nc1nc(N)c2c(n1)NC(c1cccc(Nc3ccnc4cc(C(F)(F)F)ccc34)c1)CC(c1ccc(Cl)cc1)=N2` (stereo not given), the growth is 64.7% (inactive).

On to `O=C(Nc1cccc(Cl)c1)Oc1c(Cl)c(Cl)c(Cl)c(Cl)c1Cl`, for which the growth was 88.1% (inactive).

As to `Cc1cc2nc(C(Cl)Cl)nc(-c3ccccc3)n2n1`, the growth is 33.6% (inactive).

With `O=C(Nc1ccccc1C(F)(F)F)C1=NCCCCN1`, the growth is 98.5% (inactive).

As for `Cc1ccc(-c2nnc(SCc3nc(N)nc(Nc4ccccc4F)n3)n2-c2ccccc2)cc1`, the growth was 101% (inactive).

On to `O=[N+]([O-])c1ccc(Oc2cccc3c(Oc4ccc([N+](=O)[O-])cc4[N+](=O)[O-])cccc23)c([N+](=O)[O-])c1`, for which the growth is 75.3% (inactive).

As for `O=C1CC2C=CCN2C=C1NC(=O)c1ccccc1` (stereo not given), the growth was 101% (inactive).

For the molecule `Cc1cc([N+](=O)[O-])ccc1NC(=O)c1ccc2c(c1)nc(-c1ccccc1)n2C1CCCCC1`, the growth is 91.5% (inactive).

On to `CN1C(=O)N(C)C2C1NN=c1s/c(=C\c3ccccc3F)c(=O)n12` (stereo not given), for which the growth was 33.1% (inactive).

For `CCCCC/C=C/CCC(=O)N[C@H]1[C@H](Oc2c3cc4cc2Oc2ccc(cc2Cl)[C@@H](O[C@@H]2O[C@H](CO)[C@@H](O)[C@H](O)[C@H]2NC(C)=O)[C@@H]2NC(=O)[C@H](NC(=O)[C@@H]4NC(=O)[C@H]4NC(=O)[C@@H](Cc5ccc(c(Cl)c5)O3)NC(=O)[C@@H](N)c3ccc(O)c(c3)Oc3cc(O)cc4c3)c3ccc(O)c(c3)-c3c(O[C@H]4O[C@H](CO)[C@@H](O)[C@H](O)[C@@H]4O)cc(O)cc3[C@H](C(=O)O)NC2=O)O[C@H](CO)[C@H](O)[C@@H]1O`, the growth was 93.4% (inactive).

Turning to `Cc1nc2ccccc2c(/C=C/c2ccc(Cl)cc2)c1C(=O)/C=C/c1ccccc1`, the growth was 22.2% (inactive).

Turning to `CN(C)CC1C(=O)O[C@H]2[C@H]1CC/C(COC(=O)NCc1ccc(Cn3c(=O)sn(CCCI)c3=O)cc1)=C\CC[C@@]1(C)O[C@@H]21` (stereo not given in full), the growth is 55.3% (inactive).

Take `Cc1cc2c(C(C)C)c(O)c(O)c(/C=N/O)c2c(O)c1-c1c(C)cc2c(C(C)C)c(O)c(O)c(/C=N/O)c2c1O`: the growth is 27.3% (inactive).

Regarding `O=C1N/C(=N/N=C(c2ccccc2)c2ccccc2)S/C1=C\c1ccc(Br)cc1`, the growth is 94.1% (inactive).

With `N#Cc1c(-c2ccc(Cl)cc2)nc(NN=Cc2cccc(Cl)c2)nc1N1CCOCC1`, the growth is 101% (inactive).

Take `CO[C@]12C=C/C(=C(/C(=O)OCc3cccnc3)C(=O)CCCCCCCC[C@]3(OC)C=C/C(=C(/C(=O)OCc4cccnc4)C(=O)CCCCCCCC1)O3)O2`: the growth is -75.3% (active).

As to `COc1ccc(Cn2cc3c(c2)-c2oncc2CC3)cc1`, the growth is 79.8% (inactive).

Turning to `COc1ccc(S(=O)(=O)N(C)c2oc(-c3ccc(Cl)cc3)nc2C#N)cc1`, the growth was 79.7% (inactive).

Turning to `C=CC(=O)Nc1ccc2ncnc(Nc3cccc(NS(=O)(=O)CCC)c3Cl)c2c1`, the growth was 68.9% (inactive).

As for `Cc1ccccc1NC(=O)c1sc2nc3c(cc2c1N)CCCC3`, the growth is 47.2% (inactive).

Regarding `Nc1nc(Nc2ccc([N+](=O)[O-])cc2O)nc(C(Cl)(Cl)Cl)n1`, the growth is 80.1% (inactive).

In the case of `Cc1ccc(C2=Nc3c(N)nc(N)nc3NC(c3cccc(Nc4ccnc5cc(C(F)(F)F)ccc45)c3)C2)cc1` (stereo not given), the growth is 39.4% (inactive).

As to `Cc1ccc(C(=O)Nc2ccc(CN3CCN(C)CC3)c(C(F)(F)F)c2)cc1C#Cc1cnc(N)c2ccccc12`, the growth is -46% (active).

`O=C(Nc1ccc(Oc2cccc(F)c2)c(Cl)c1)c1cnccn1`: the growth is 44.9% (inactive).

Take `O=C(Cn1cc(CSc2nc3ccccc3o2)nn1)Nc1ccc([N+](=O)[O-])cc1`: the growth is 97.8% (inactive).

On to `CCOC(=O)c1c(C)n2c(=O)cc(C)c3c(OC(C)=O)c(OC(C)=O)cc1c32`, for which the growth is 75% (inactive).

Consider `C=C1/C(=C\C=C2/CCC[C@]3(C)[C@@H]([C@H](C)CCCC(C)(C)O)CC[C@@H]23)C[C@@H](OC(=O)CBr)C[C@@H]1O`, for which the growth was 37.7% (inactive).

For `CCNc1nc(-c2ccc(Cl)c(OC)c2)c(-c2ccnc(NCCNS(=O)(=O)c3ccc(Cl)cc3)n2)s1`, the growth was 26.2% (inactive).

On to `O=C(CSc1nnc(-c2ccc(Cl)c(Cl)c2)n1-c1ccccc1)Nc1ccc(C(=O)/C=C/c2ccc(Cl)cc2)cc1`, for which the growth is 95.4% (inactive).

Take `CCCC[N+]1(C)CCN=C1Cc1ccccc1` (stereo not given): the growth was 101% (inactive).

In the case of `N=C(N)c1ccc(-c2ccc(-c3ccc(Cl)cc3Cl)s2)nc1`, the growth is 85.2% (inactive).

As for `Fc1ccc(/C=C/c2cc(/C=C/c3ccc(F)cc3)n(-c3cc(F)cc(F)c3)n2)cc1`, the growth was 98.3% (inactive).

As for `O=C(Nc1cccc2c1C(=O)c1cccc(NC(=O)c3ccc(C(=O)Nc4cccc5c4C(=O)c4cccc(NC(=O)c6ccccc6)c4C5=O)cc3)c1C2=O)c1ccccc1`, the growth was 98% (inactive).

For `O=C1c2ccccc2-c2c1c1ccncc1c(=O)n2CCCn1ccnc1`, the growth was 51.8% (inactive).

Take `COc1cccc(C2C(C#N)=C(N)Oc3c2ccc2ccccc32)c1` (stereo not given): the growth is 28.4% (inactive).

As for `CN1CCN(Cc2ccc(NC(=O)c3cncc(C#Cc4cnc(N)c5ccc(C#N)cc45)c3)cc2C(F)(F)F)CC1`, the growth is -22% (active).

`COC(=O)c1nc(-c2ccc(C)cc2)oc1N1CCOCC1`: the growth is 106% (inactive).
